The entries come from a sample that favours hits as a whole.
nsP2pro inh: CHIKV nsP2 protease inhibition, primary qHTS | Q8JUX6 | FRET peptide cleavage, nsP2pro, fluorescence 1 h | Potency, µM (doses to about 24.9 µM), for the others: top-dose activity change, negative = inhibition, most hits filed as inhibitors | hit rate 1.1% among 31,000 | AID 1964107; also: nearly all actives have a fitted effect of over 60% in size
Target sequence (Q8JUX6 whole entry, looked up): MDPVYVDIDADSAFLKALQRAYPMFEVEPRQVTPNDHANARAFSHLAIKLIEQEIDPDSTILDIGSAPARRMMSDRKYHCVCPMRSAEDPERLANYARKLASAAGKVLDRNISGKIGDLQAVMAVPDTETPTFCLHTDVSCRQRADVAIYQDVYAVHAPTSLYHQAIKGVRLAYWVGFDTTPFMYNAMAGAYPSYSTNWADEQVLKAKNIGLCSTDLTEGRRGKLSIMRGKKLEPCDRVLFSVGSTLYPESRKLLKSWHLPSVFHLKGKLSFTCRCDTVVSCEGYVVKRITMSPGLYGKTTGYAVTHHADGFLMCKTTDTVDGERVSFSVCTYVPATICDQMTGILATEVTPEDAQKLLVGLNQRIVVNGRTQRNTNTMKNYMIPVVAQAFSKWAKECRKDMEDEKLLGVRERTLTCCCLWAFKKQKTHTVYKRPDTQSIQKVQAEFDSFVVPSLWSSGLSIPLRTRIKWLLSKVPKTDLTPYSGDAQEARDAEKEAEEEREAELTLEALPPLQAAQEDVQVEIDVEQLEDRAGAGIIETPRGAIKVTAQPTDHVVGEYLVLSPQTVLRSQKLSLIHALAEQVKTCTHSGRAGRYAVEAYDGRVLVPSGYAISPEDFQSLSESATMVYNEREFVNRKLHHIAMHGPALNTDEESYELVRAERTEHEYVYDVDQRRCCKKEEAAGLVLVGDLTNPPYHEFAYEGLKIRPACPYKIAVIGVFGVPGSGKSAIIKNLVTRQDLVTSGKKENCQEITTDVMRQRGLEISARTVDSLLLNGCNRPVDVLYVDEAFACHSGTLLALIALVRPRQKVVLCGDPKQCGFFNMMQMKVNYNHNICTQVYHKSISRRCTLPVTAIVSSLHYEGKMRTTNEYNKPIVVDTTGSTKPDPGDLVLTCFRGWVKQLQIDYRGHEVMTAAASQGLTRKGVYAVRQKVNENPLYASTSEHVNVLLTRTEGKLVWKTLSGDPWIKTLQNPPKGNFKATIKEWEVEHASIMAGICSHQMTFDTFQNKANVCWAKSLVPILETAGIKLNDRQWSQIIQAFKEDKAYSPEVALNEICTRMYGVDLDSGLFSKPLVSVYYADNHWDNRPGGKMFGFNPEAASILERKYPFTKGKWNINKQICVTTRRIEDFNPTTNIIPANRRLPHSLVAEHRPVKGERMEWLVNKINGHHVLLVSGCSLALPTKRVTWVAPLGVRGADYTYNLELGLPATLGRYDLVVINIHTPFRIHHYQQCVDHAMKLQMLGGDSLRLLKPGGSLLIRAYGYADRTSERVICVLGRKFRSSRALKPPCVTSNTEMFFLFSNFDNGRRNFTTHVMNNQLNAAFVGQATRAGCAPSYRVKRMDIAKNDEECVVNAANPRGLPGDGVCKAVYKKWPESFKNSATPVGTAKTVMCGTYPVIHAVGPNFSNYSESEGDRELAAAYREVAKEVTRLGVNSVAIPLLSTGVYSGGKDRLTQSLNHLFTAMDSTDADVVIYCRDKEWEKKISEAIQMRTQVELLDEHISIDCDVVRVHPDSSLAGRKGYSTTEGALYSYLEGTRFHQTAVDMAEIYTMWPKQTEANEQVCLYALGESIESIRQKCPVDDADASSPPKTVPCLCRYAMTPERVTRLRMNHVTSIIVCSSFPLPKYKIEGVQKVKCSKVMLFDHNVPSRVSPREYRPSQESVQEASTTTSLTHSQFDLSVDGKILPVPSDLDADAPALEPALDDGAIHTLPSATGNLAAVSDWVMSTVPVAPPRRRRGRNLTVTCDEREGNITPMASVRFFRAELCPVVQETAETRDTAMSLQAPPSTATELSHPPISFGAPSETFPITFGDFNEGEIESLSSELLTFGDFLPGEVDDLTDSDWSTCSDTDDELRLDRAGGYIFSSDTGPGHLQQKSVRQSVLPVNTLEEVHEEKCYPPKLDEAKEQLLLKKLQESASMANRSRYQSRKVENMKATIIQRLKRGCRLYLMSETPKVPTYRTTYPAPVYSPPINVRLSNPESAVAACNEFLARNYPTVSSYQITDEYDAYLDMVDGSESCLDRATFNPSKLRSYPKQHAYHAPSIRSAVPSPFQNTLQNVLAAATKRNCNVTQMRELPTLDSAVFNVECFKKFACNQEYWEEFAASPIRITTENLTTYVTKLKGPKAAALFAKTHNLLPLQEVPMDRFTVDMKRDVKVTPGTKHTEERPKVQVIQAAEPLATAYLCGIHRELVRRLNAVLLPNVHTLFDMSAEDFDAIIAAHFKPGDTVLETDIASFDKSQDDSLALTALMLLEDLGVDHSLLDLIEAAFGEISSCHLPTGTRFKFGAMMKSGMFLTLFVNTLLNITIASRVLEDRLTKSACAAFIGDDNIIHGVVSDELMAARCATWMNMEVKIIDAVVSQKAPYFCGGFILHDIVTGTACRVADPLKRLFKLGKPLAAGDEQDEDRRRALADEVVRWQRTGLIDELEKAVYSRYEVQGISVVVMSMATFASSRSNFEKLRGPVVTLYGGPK
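Recombinant nsP2pro (150 nM) was preincubated with compound 15 min at room temperature in 10 mM Tris-HCl pH 8.0, 0.01% Tween 20. Peptide 2 FRET substrate (2.5 uM) was then added and fluorescence read after 1 h. Seven-point series, up to 25 uM.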
CHIKV nsP2 cell: secondary cell-based test for CHIKV nsP2 protease inhibitors; shares compounds with nsP2pro inh; cell-based CHIKV nsP2 protease reporter assay; Potency, µM (titrated, usually from 51.1 µM), for the others: top-dose activity change, negative = inhibition, most hits filed as inhibitors; hit rate 10% among 450; AID 1964100; also: nearly all actives have a fitted effect of over 70% in size
CHIKV NSP2 FL: full-length CHIKV NSP2 protease inhibition, selectivity | shares compounds with nsP2pro inh | Full-length CHIKV NSP2 protease enzymatic counterscreen | Potency, µM (series often up to 50.7 µM), for the others: at the highest dose activity change, negative = inhibition, usual class: inhibitors | hit rate 39% among 410 | AID 1964101; also: nearly all actives have a fitted effect of over 65% in size
Furin counter: human furin inhibition, counterscreen for nsP2pro inhibitors; shares compounds with nsP2pro inh; Recombinant human furin enzymatic counterscreen, fluorogenic substrate; Potency, µM (highest dose often 50.6 µM), without a hit: at the highest dose activity change, negative = inhibition, usual class: inhibitors; hit rate 6% among 410; AID 1964102
NS23 peptide cs: blocks CHIKV nsP2 protease cleavage of endogenous NS2/3 peptide; Purified CHIKV nsP2 protease, endogenous NS2/3 peptide cleavage; Potency, µM (doses to about 51 µM), without a hit: at the highest dose activity change, negative = inhibition, usual class: inhibitors; shares compounds with nsP2pro inh; hit rate 34% among 410; also: nearly all actives have a fitted effect of over 55% in size
Papain cs: inhibits papain in a CHIKV nsP2 protease selectivity counterscreen | shares compounds with nsP2pro inh | hit rate 5% among 410 | Potency, µM (highest dose often 51 µM), for inactives: top-dose activity change, negative = inhibition, actives largely listed as inhibitors | purified papain protease activity, enzymatic inhibition | AID 1964104
nsP2pro confirm: confirmation of CHIKV nsP2 protease inhibitors; Potency, µM (highest dose often 25.5 µM), for the others: top-dose activity change, negative = inhibition, usual class: inhibitors; hit rate 43% among 410; shares compounds with nsP2pro inh; CHIKV nsP2 protease enzymatic activity, qHTS; also: nearly all actives have a fitted effect of over 75% in size
HCV NS3 4A cs: inhibits HCV NS3/4A protease in an nsP2pro selectivity counterscreen | shares compounds with nsP2pro inh | AID 1964106 | Potency, µM (top dose mostly 50.9 µM), hits mostly inhibitors | hit rate 20% among 410 | HCV NS3/4A protease biochemical counterscreen; also: nearly all actives have a fitted effect of over 55% in size
Numbers without * were called inactive; i = inactive; ? = inconclusive; [ ] = another dose, or the depositor's remark. Calls follow the shape of the full dose curve. % is scaled to controls: 0 for no effect and ±100 for the full control effect; potency is read from the fitted curve at half-maximal effect.

SMILES | nsP2pro inh | others
CC1CCC2(C(=O)O)CCC3(C)C(=CCC4C5(C)CCC(OC(=O)/C=C/c6ccccc6)C(C)(C)C5CCC43C)C2C1C (centres undefined) | 19%[10 µM]
O=C(O)c1ccc(N2C(=O)/C(=C/c3ccc(-c4ccc([N+](=O)[O-])cc4)o3)C=C2c2ccccc2)cc1 | 7.9µM* | CHIKV nsP2 cell=-18%;CHIKV NSP2 FL=?;Furin counter=-18%;NS23 peptide cs=-15%;Papain cs=18µM*;nsP2pro confirm=-26%;HCV NS3 4A cs=i
CN(C)c1cccc(-c2ncc(F)c(N3CCC(C(N)=O)CC3)n2)c1 | ? | CHIKV nsP2 cell=50%;CHIKV NSP2 FL=3%;Furin counter=-2%;NS23 peptide cs=4%;Papain cs=-8%;nsP2pro confirm=14%;HCV NS3 4A cs=i
CCCCN1C[C@H](O)[C@@H](O)[C@H](O)[C@H]1CO | 3%
Cc1cnc(-c2ccncc2)n1C1CCN(S(=O)(=O)c2cccc(F)c2)CC1 | i
O=C(O[C@H]1[C@@H]2C=CO[C@@H](O[C@@H]3O[C@H](CO)[C@@H](O)[C@H](O)[C@H]3O)[C@@H]2[C@@]2(CO)O[C@@H]12)c1ccccc1 | 20%[10 µM]
O=C(c1cccc(OC2CN(C3CCCCCC3)C2)c1)N1CCCC1 | i
Cc1ccc(CCNC(=O)c2c(C)nn(-c3ccc(F)cc3)c2-n2cccc2)cc1 | -17%
O=C1NC(=O)/C(=C/c2ccc3c(c2)OCO3)S1 | 31%
Cc1cccc(=O)n1CCC(=O)NCc1cc2n(n1)CCN(C(=O)N(C)C)C2 | -2%
O=C(O)c1ccc(C(=O)O)cc1 | -20%
Cc1ccccc1CSc1ncc(Cl)c(C(=O)NCc2ccccc2)n1 | 67%
CCOC(=O)c1c(Nc2ccccc2)nnc(-c2ccccc2)c1-c1ccccc1 | -16%
CSc1nc2c(c(=O)[nH]1)C(c1cccc(F)c1F)CC(=O)N2 (centres undefined) | -27%
Cc1cc(F)ccc1S(=O)(=O)Nc1cnccc1C(=O)Nc1nc(-c2ccccc2)cs1 | i
O=C(c1ccccc1)N1C[C@@H](c2ccc3c(c2)OCO3)[C@@H]2[C@H]1C1CCN2CC1 | i
COC(=O)c1c(NC(=O)C(C)N2C(=O)c3ccccc3C2=O)sc2c1C(C(=O)OC)CC2 (centres undefined) | ? | CHIKV nsP2 cell=?;CHIKV NSP2 FL=?;Furin counter=-9%;NS23 peptide cs=5.8µM*;Papain cs=-9%;nsP2pro confirm=3.6µM*;HCV NS3 4A cs=i
CCN(c1ccccc1)S(=O)(=O)c1ccc(NC(=O)c2nc(S(C)(=O)=O)ncc2Cl)cc1 | ? | CHIKV nsP2 cell=2.6µM*;CHIKV NSP2 FL=4.1µM*;Furin counter=-6%;NS23 peptide cs=5.8µM*;Papain cs=-15%;nsP2pro confirm=4.5µM*;HCV NS3 4A cs=i
Cn1cc(C(=O)N2CCc3[nH]cnc3C2C2CCN(C(=O)C3CCOCC3)CC2)cn1 (centres undefined) | ? | CHIKV nsP2 cell=-2%;CHIKV NSP2 FL=6.5µM*;Furin counter=-7%;NS23 peptide cs=?;Papain cs=-2%;nsP2pro confirm=?;HCV NS3 4A cs=9.2µM*
N[C@@H](CO)C(=O)Nc1ccc(Cl)cc1C(=O)c1ccc[nH]1 | -4%
Cc1cccc(-c2nc3c4ccccc4n(CC(=O)Nc4cc(F)ccc4F)c(=O)n3n2)c1 | -14%
COc1ccc(CCC(=O)N2CCCC(c3nc(-c4ccccc4)no3)CCNC(=O)CC2)cc1 (centres undefined) | 0%
CSc1ncc(Cl)c(C(=O)NCc2ccc(C)cc2)n1 | -3%
O=C(Nc1ccc(-c2nc3ccccc3[nH]2)cc1)c1ccc2ncccc2c1 | 0%
COc1cccc(NC(=S)N2CCN(c3cc(Cl)cc(Cl)c3)CC2)n1 | -11%

Assay outcomes as filed in PubChem BioAssay.
